Hits are enriched below; roughly 2.3% of the tested compounds scored in any of these assays.
TDP43 rescue – qHTS of TDP-43 Inhibitors | TDP-43 expressing yeast growth rescue, BacTiter-Glo, 24 h | Potency, µM (titrated, usually from 46.1 µM), inactives show at the highest dose growth rescue (activation), actives largely listed as activators | hit rate 1.8% among 410,000 | AID 652104, 2013; also: % of control where 0% means no effect; nearly all actives have a fitted effect of over 50% in size
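Yeast expressing TDP-43 (pregrown in raffinose, seeded at OD600=0.02 in galactose medium) exposed to compounds 24 hr at 30 deg C. Growth read by BacTiter-Glo luminescence; rescue of toxicity appears as increased signal.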
uPA surface inh – qHTS for Inhibitors of Cell Surface uPA Generation. cell surface uPA generation assay, qHTS. Potency, µM (top dose mostly 38.3 µM), for inactives: at the top dose activity change, negative = inhibition, actives largely listed as inhibitors. hit rate 0.31% among 330,000; active = well fitted inhibition curve with a large enough effect; inconclusive = small, poorly fitted or top-dose-only effect; inactive = no such curve, though single readings can be large or run the other way; tested in mouse RAW 264.7 cells; also: % is scaled to controls: 0 for no effect and ±100 for the full control effect; nearly all actives have a fitted effect of over 55% in size
aSyn rescue – qHTS of alpha-syn Inhibitors | Potency, µM (series often up to 46.1 µM), without a hit: at the highest dose growth rescue (activation), most hits filed as activators | hit rate 0.14% among 370,000 | Yeast expressing alpha-synuclein, growth rescue, BacTiter-Glo, 24 h; also: % of control where 0% means no effect; nearly all actives have a fitted effect of over 65% in size
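Rescue of yeast growth: cells expressing toxic alpha-synuclein, induced in galactose at OD600 0.02, incubated with compound 24 h at 30 C. ATP luminescence quantified growth; inhibitors of toxicity appear as activators.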
FUS suppressor – qHTS for Suppressors of FUS Proteinopathy: Primary screen using FUS-linked yeast assay; S. cerevisiae FUS-expressing, growth rescue, OD600, 24 h; Potency, µM (series often up to 76.6 µM), hits mostly activators; hit rate 0.24% among 390,000; AID 1347120, 2019;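 also: plate controls were DMSO vehicle for no effect and reference control for full effect; nearly all actives have a fitted effect of over 55% in size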
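Toxicity suppression screen in FUS-yeast. Cells induced with 2% galactose, starting OD 0.005, treated 24hr at 30C with compounds at multiple final concentrations; growth by OD600.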
Chronic BCR inh – qHTS Assay to Find Inhibitors of Chronic Active B-Cell Receptor Signaling. ABC-DLBCL IkBa-CBG/CBR reporter, luminescence ratio, 4 h. Potency, µM (series often up to 46.1 µM), inactives show at the highest dose activity change, negative = inhibition, usual class: inhibitors. hit rate 0.05% among 340,000; active = well fitted inhibition curve with a large enough effect in the signal ratio, with a control signal flat, not every such curve was filed as active; inconclusive = small, poorly fitted or top-dose-only effect, or effect the other way, or a change in a side signal; the % refers to the signal ratio;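 also: plate controls were basal doxycycline-induced cells for no effect and cells given 10 µM MG132 for full effect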
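TMD8 human ABC-DLBCL cells with doxycycline-inducible IκBα–green luciferase fusion and unfused red luciferase, in 0.5% FBS medium; compounds up to 46 uM, 4 h at 37C. Green/red luminescence ratio, filter-overlap corrected, fitted to concentration-response curves.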
Abeta rescue – qHTS for compounds that reverse cellular toxicity of Amyloid beta (A-beta) peptide in yeast: Primary Screen; yeast expressing A-beta42, growth rescue, OD600, 48 h; response scale: 0% DMSO, 100% iron-clioquinol control; Potency, µM (top dose mostly 46.1 µM), actives largely listed as activators; hit rate 0.063% among 410,000; AID 1347071, 2019; also: nearly all actives have a fitted effect of over 55% in size
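Yeast A-beta toxicity model in growth medium with pinned compounds, 48 h at 30 C; growth read as absorbance at 600 nm. Normalized to FeCl3/clioquinol equimolar mix (positive) and DMSO (negative).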
Starred values were filed as active, the others as inactive; i = inactive; ? = inconclusive; nt = no result given; [ ] = dose if it differs, or a comment. Unless noted, calls follow the shape of the dose curve; as a rule, active = well fitted curve in the direction sought with a large enough effect; inconclusive = small, poorly fitted or top-dose-only effect, or another doubt; inactive = no such curve, though single readings can be large; an effect the other way counts as inactive or inconclusive. Potency is read from the fitted curve at half-maximal effect.

SMILES | TDP43 rescue | uPA surface inh | aSyn rescue | FUS suppressor | Chronic BCR inh | Abeta rescue
O=C(Nc1ccc(N2CCCC2)c(Cl)c1)c1ccc(Br)o1 | -16% | -3% | -2% | ? | -3% | i
CCCCOC(=O)/C=C/c1ccc(OC(=O)OC)c(OC(=O)OC)c1 | 14µM* | -9% | -41% | i | 1% | i
COc1ccc(-c2nn(-c3ccccc3)cc2C(=O)N(C)CC(=O)Nc2cccc(F)c2)cc1 | ? | ? | 2% | ? | -11% | i
COc1ccc(-c2csc3ncnc(N4CCN(c5ccccc5[N+](=O)[O-])CC4)c23)cc1 | 0% | -25% | 16% | nt | 0% | i
CN1C(=S)SC(/[N+]([O-])=C/c2cccnc2)C1(C)C (stereo unspecified) | 2% | -1% | 7% | i | 3% | i
Cc1cccc(C)c1OCCn1c(C2CC(=O)N(c3cccc(Cl)c3)C2)nc2ccccc21 (stereo unspecified) | -2% | nt | nt | i | nt | i
Cn1c(=O)c2c(nc(Oc3ccc(F)cc3)n2Cc2ccc(F)cc2)n(C)c1=O | 23% | nt | -10% | i | 4% | i
Cc1ccc(NC(=O)c2ccc(N/N=C/c3cccc(O)c3)c([N+](=O)[O-])c2)cc1 | 13% | 8% | -1% | i | ? | i
COc1ccc(-c2n[nH]c3c2CN(C(=O)c2ccc(OC)c(OC)c2)CC3)cc1 | 5% | 3.2µM* | -5% | i | ? | nt
COc1ccccc1-c1cc(NC=O)c2ncc(-c3cccc(C(F)(F)F)c3)n2c1 | 22µM* | nt | 14% | i | nt | i
COC(=O)c1cccc(CN2C(=O)SC(Nc3ccc(Br)cc3)C2=O)c1 (stereo unspecified) | 16µM* | nt | nt | ? | nt | i
CCCCCCCCN1C(=O)[C@@H](CC(=O)NCc2ccccc2)C[C@@]2(C(=O)OC)C1=C[C@H](COCc1ccccc1)O[C@@H]2C | nt | nt | nt | i | nt | nt
COc1ccc2c(C)c(CCC(=O)NCCc3ccc(Cl)cc3)c(=O)oc2c1 | 22µM* | nt | nt | i | nt | i
CCN(CC)c1ccc(S(=O)(=O)N2CCOCC2)cc1NC(=O)CNCc1ccccc1 | 5% | -6% | 0% | i | 11% | i
CC1CC2C3CCC4=CC(=O)CCC4(C)C3CCC2(C)C1(O)C(=O)CO (stereo unspecified) | -13% | 4% | 12% | i | nt | i
COc1ccc(OCCn2c(=O)sc3ccccc32)cc1 | 16µM* | nt | 25µM* | i | -5% | i
O=C(CN1N=C(c2ccc(Cl)cc2)CCC1=O)NCCc1ccc(Cl)cc1 | 22µM* | nt | nt | ? | ? | ?
COc1cccc(-c2ncc3ccccc3c2COC(=O)c2cccs2)c1 | 35µM* | -4% | 8% | i | ? | i
Cn1nnnc1Sc1ncnc2scc(-c3ccc(-c4ccccc4)cc3)c12 | nt | 2µM* | nt | i | ? | i
CC(C)N(CCC(=O)c1ccc2ccccc2c1)Cc1ccccc1 | ? | 3.2µM* | -96% | i | ? | i
Cc1ccc(C2CC(c3ccc(Cl)cc3)=NNC2=O)cc1 (stereo unspecified) | 22µM* | -1% | 10% | i | 13% | i[9.22 µM]
CC1(C(=O)Nc2cccc(C(F)(F)F)c2)Cc2ccccc2C(=O)O1 (stereo unspecified) | 35µM* | nt | nt | i | nt | i
CC1(C(=O)NCc2ccc(C(F)(F)F)cc2)CCN1Cc1c(F)cccc1F (stereo unspecified) | -8% | nt | 12% | i | nt | i
Cc1ccc(Cn2c(C(C)Nc3nc(-c4ccc(F)cc4)cs3)nc3cc(Cl)c(Cl)cc32)cc1 (stereo unspecified) | -23% | -2% | 15% | i | nt | i
COC(=O)N1CCCC(c2cc(C(=O)Nc3ccccc3Cl)no2)C1 (stereo unspecified) | ? | nt | 22% | i | nt | i
SMILES | TDP43 rescue | uPA surface inh | aSyn rescue | FUS suppressor | Chronic BCR inh | Abeta rescue
Cc1cc(Br)cc(/C=N/NC(=O)c2ccc3c(c2)OCO3)c1O | 0% | ? | 1% | i | ? | i
Cc1cccc(NC(=S)NNc2cccc(Cl)c2)c1 | 11% | -7% | 13% | i | ? | 13µM*
O=C1C=C(c2ccc3c(c2)OCCO3)C[C@@H](c2ccc(F)cc2)C1 | 22µM* | 9% | 0% | i | 2% | ?
Cn1cc(C(C[N+](=O)[O-])c2ccccc2)c2ccccc21 (stereo unspecified) | 13µM* | ? | 12% | i | 1% | i
CCCCS(=O)(=O)c1oc(-c2cccs2)nc1S(=O)(=O)c1ccc(F)cc1 | 22µM* | nt | nt | i | nt | i
COc1ccc2nc(N(CCN(C)C)C(=O)/C=C/c3cccs3)sc2c1 | 9% | 10µM* | 4% | i | ? | i
CN(C)CCCN(C(=O)c1ccc(S(=O)(=O)N(C)C2CCCCC2)cc1)c1nc2ccc(F)cc2s1 | -6% | -7% | 5% | ? | 4% | i
Cc1ccccc1/C=C/C1=NCCN1 | 35% | 4µM* | -3% | i | ? | i
COc1ccc2c(c1)c1nnc(SC(C)C)nc1n2C | nt | nt | 7.9µM* | nt | nt | nt
CC1CC(C)CN(C(=O)c2ccc(-c3ccc([N+](=O)[O-])cc3)o2)C1 (stereo unspecified) | 14µM* | -5% | -15% | i | 14% | i
O=C(CCCOC(=O)c1ccc(O)cc1)c1ccccc1 | ? | 2% | -1% | i | 2% | ?
COc1ccccc1-c1cnc2c(Nc3cccc(OC(F)(F)C(F)F)c3)nccn12 | 21% | nt | -23% | i | nt | i
NC(=O)c1ccccc1NC(=O)CC12CC3CC(CC(Br)(C3)C1)C2 | -14% | 0% | -2% | i | 0% | i
CCOC(=O)c1[nH]c(C)c(C(=O)NC(C)(C)C)c1C | -5% | -3% | 2% | i | -2% | i
CCC(CC)C(=O)N1CCc2cc(OC)c(OC)cc2C1COc1ccc(C(=O)OC)cc1 (stereo unspecified) | 28µM* | nt | 1% | ? | 0% | i
O=C(NCc1ccc2c(c1)OCO2)c1ccc2c(c1)OCO2 | 18% | -7% | 0% | i | -3% | ?
O=C(Cn1ncc2ccsc2c1=O)N1CCN(c2ccccc2)CC1 | 10% | nt | -1% | i | nt | i

Screens as filed in PubChem.
